Source: PubChem BioAssay (NCATS)
Inconclusive results are not listed. The source made the active and inactive calls. Calls come from the whole dose curve; as a rule, active = well fitted inhibition curve with a large enough effect; inconclusive = small, poorly fitted or top-dose-only effect; inactive = no such curve, though single readings can be large or run the other way.

Test: qHTS assay for measurement of the activity of small molecule inhibitors on Zika virus induced Caspase-3 activity in human iPSC derived neural progenitor cells (hNPCs) (AID 1224857); note: % of control where 0% means no effect; nearly all actives have a fitted effect of over 65% in size
Conditions: hNPCs ZIKV-induced caspase-3/7, Caspase-Glo luminescence, 6 h; series mostly up to 45.7 µM; activity change, negative = inhibition: at the top concentration
In short: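 Pretreat hNPCs with compound 1 h; infect ZIKV 2 FFU/cell; 6 h 37 C, 5% CO2; Caspase-Glo 3/7, 30 min RT; luminescence; normalize to no-virus and virus-only wells.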

**Q.** For `CC(C(O)c1ccc(O)cc1)N1CCC(Cc2ccccc2)CC1` (stereo not drawn), which outcome is on record?
**A.** The outcome was “inactive”.

**Q.** For `O=c1[nH]cnc2c1ncn2[C@@H]1O[C@H](CO)[C@@H](O)[C@H]1O`, which “activity change, negative = inhibition” value is on record?
**A.** Its value is 2.27% (inactive).

**Q.** Which outcome does the source give for `Nc1cc(=O)[nH]c(N)n1` here?
**A.** The outcome was “inactive”.

**Q.** With `O=c1cc[nH]c(=S)[nH]1` as the molecule, how does the “activity change, negative = inhibition” value read?
**A.** The value was -19.3% (inactive).

**Q.** Which outcome does the source give for `NC1[C@H]2CN(c3nc4c(cc3F)c(=O)c(C(=O)O)cn4-c3ccc(F)cc3F)C[C@@H]12` (stereo partly drawn) here?
**A.** The outcome was “inactive”.

**Q.** With `C[C@H](NC(CCc1ccccc1)C(=O)O)C(=O)N1CCC[C@H]1C(=O)O` (stereo partly drawn) as the molecule, how does the outcome read?
**A.** The outcome was “inactive”.

**Q.** For `NS(=O)(=O)c1cc2c(cc1C(F)(F)F)NC(Cc1ccccc1)NS2(=O)=O` (stereo not drawn), which “activity change, negative = inhibition” value is on record?
**A.** Its value is 11% (inactive).

**Q.** Which “activity change, negative = inhibition” value does the source give for `Oc1ccc(C(O)CNCCCCCCNCC(O)c2ccc(O)c(O)c2)cc1O` (stereo not drawn) here?
**A.** The value was -3.8% (inactive).

**Q.** For `N[C@H]1C(O)O[C@H](CO)[C@@H](O)[C@@H]1O` (stereo partly drawn), which “activity change, negative = inhibition” value is on record?
**A.** The value was 8.99% (inactive).

**Q.** Which “activity change, negative = inhibition” value does the source give for `O=C(O)Cc1sc(-c2ccccc2)nc1-c1ccc(Cl)cc1` here?
**A.** The value was 2.31% (inactive).

**Q.** With `C[C@H](N)[C@H](O)c1cccc(O)c1` as the molecule, how does the “activity change, negative = inhibition” value read?
**A.** Its value is 6.39% (inactive).

**Q.** With `CC1=C(CC(=O)O)c2cc(F)ccc2/C1=C\c1ccc(S(C)(=O)=O)cc1` as the molecule, how does the outcome read?
**A.** Its outcome is “inactive”.

**Q.** For `CCN(CC)CCNC(=O)c1c(C)[nH]c(/C=C2\C(=O)Nc3ccc(F)cc32)c1C`, which outcome is on record?
**A.** Its outcome is “inactive”.

**Q.** With `N=c1c[n+](N2CCOCC2)[n-]o1` as the molecule, how does the outcome read?
**A.** Its outcome is “inactive”.

**Q.** For `CC(C)(C)C(=O)NCCCC(=O)O`, which “activity change, negative = inhibition” value is on record?
**A.** Its value is 2.53% (inactive).

**Q.** With `O=C(CCCN1CCN(c2ccccn2)CC1)c1ccc(F)cc1` as the molecule, how does the “activity change, negative = inhibition” value read?
**A.** Its value is -16.7% (inactive).

**Q.** For `COC(=O)[C@H]1[C@H]2C[C@@H]3c4[nH]c5cc(OC)ccc5c4CCN3C[C@H]2C[C@@H](OC(=O)COc2ccc(OC)cc2)[C@@H]1OC`, which “activity change, negative = inhibition” value is on record?
**A.** The value was 8.59% (inactive).

**Q.** Which activity change, negative = inhibition does the source give for `C/C(=C(\CCOP(=O)(O)O)SC(=O)c1ccccc1)N(C=O)Cc1cnc(C)nc1N` here?
**A.** The activity change, negative = inhibition was 4.2% [at 4.53 µM] (inactive).
